PubChem BioAssay AID1035470 (Broad Institute, 2014)
Hit rate of the full screen: of about 1,800 compounds, fewer than 10 were called active. About 16% were inconclusive and are not listed.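 How the source made its calls: active means compound lowering the normal-ribosome reporter at least twice as much as the humanized-ribosome reporter, growth loss under a set limit; inconclusive means no clear call, values can overlap the other calls; inactive means the rest.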 Only a sample is shown. Results with a measured potency or affinity are listed apart.

Test: E. coli strain growth, wild-type against G2058 humanized RFP mutant – G2058 mutant RFP vs wild-type GFP, cherry-pick, two tests, dose response (AID 1035470)
Details: E. coli WT-GFP vs G2058-humanized RFP, fluorescence, 24 h; series mostly up to 50 µM; activity change, negative = inhibition: at the top concentration

Activity change, negative = inhibition, inactive:
COC(=O)CNC(=O)COC(=O)c1ccc(Cl)nc1 26.5
CC(OC(=O)CCc1nc2ccccc2c(=O)[nH]1)C(=O)c1ccc(Br)cc1 (stereo not drawn) 1.11
C(=C/c1nccc2c1[nH]c1ccccc12)/c1ccc2c(c1)OCO2 -9.87
O=C(Nc1cc(S(=O)(=O)N2CCOCC2)ccc1N1CCOCC1)c1ccc([N+](=O)[O-])s1 -15.8
Cc1cc(Br)cn2c(Cc3cccc(Cl)c3)c(-c3ccco3)nc12 -8.14
Cc1nc2ccccn2c1C(=O)Nc1ccc(Cl)cc1 5.9
COC(=O)c1ccc(CSc2nc3ccccc3s2)o1 -11
C[C@@H]1CCCCO[C@@H](CN(C)C(=O)CCCN(C)C)[C@H](C)CN([C@@H](C)CO)C(=O)c2cc(NC(=O)Nc3cccc4ccccc34)ccc2O1 31.3
Cc1nc(Nc2ccccc2)sc1C(=O)Nc1ccccc1 -26.5
Cn1c(=O)c2c(ncn2CC(O)CNc2ccc(F)cc2)n(C)c1=O (stereo not drawn) -11.4
CC1Cc2cc(S(=O)(=O)N3CCN(c4cccc(Cl)c4)CC3)ccc2N1C(=O)C1CC1 (stereo not drawn) -12.6
Nc1ccccc1C#CC(=O)c1ccccc1 -20.3
Cn1cc(CN2CCCC(C(=O)c3cccs3)C2)c(-c2cccc(Cl)c2)n1 (stereo not drawn) -5.45
CC(=O)N1c2c(cc(Br)cc2S(=O)(=O)N2CCCCC2)CC1C (stereo not drawn) -1.15
CC(OC(=O)COc1ccccc1)C(=O)NC1CCCC1 (stereo not drawn) -8.33
O=C(CCNC(=O)c1ccco1)Nc1cccc(Br)c1 -16.9
CC1(C)CC2CC(C)(CN2c2ncnc3ccccc23)C1 (stereo not drawn) -16.7
CS(=O)(=O)N(CC(=O)N1CCc2ccccc2C1)c1cccc(Br)c1 -13
O=S(=O)(NCc1cc(-c2ccccc2)no1)c1ccccc1Cl -13.4
CC(=O)c1ccc(-c2cccc([C@H]3[C@@H]4C=CC[C@@H](C)[C@@H]4C(=O)N3Cc3ccccc3)c2)cc1 -7.13
O=C(NC1CCCCC1)C(c1cccc2ccccc12)n1c(=O)c(-c2ccco2)nc2ccccc21 (stereo not drawn) -10.3
CC(C)(C)CC(=O)NCCc1csc(-c2ccccc2)n1 1.87
Cc1cccc(NC(=O)CN(C)S(=O)(=O)c2cccs2)c1 -12.2
Cc1ccc2oc(C(=O)N(C)Cc3ccc(C)o3)c(C)c2c1 -5.54
O=C(NCc1cccnc1)C1CCN(S(=O)(=O)c2cc([N+](=O)[O-])ccc2Cl)CC1 -18.9
COc1ccc(CNC(=O)c2sc3nc4c(c(C(F)(F)F)c3c2N)CCC4)cc1OC -15.1
CSc1ccccc1OCc1cc(C(=O)N(C)Cc2nonc2C)no1 -7.56
O=C1Nc2ccc(F)cc2C12Nc1ccccc1-c1nnc(SCc3ccccc3)nc1O2 (stereo not drawn) -11.2
COc1cccc(NC2=Nc3cccc4cccc2c34)c1 -20.4
COCc1nnc(NC(=O)c2ccc(S(=O)(=O)N3CCCC3)cc2)o1 -10.3
O=C(COc1cccc2c1CCN(Cc1ccc(Br)cc1)C2=O)N1CCOCC1 -5.18
Cc1cccc(OCc2nc(C#N)c(N3CCCC3)o2)c1 5.24
Cc1onc(-c2c(Cl)cccc2Cl)c1C(=O)Nc1ccc(Cl)cn1 -0.987
NS(=O)(=O)c1ccc(NC(=O)CCC(=O)O)cc1 23.6
Cc1ccc(NC(=O)C[n+]2cc(-c3ccccc3)n3c2CCC3)cc1 12.5
Cc1ccc(S(=O)(=O)Nc2ccc3c(c2)C(=O)N([C@@H](C)CO)C[C@@H](C)[C@H](CN(C)C(=O)c2ccccc2)OCCCC[C@@H](C)O3)cc1 0.461
COc1ccc(NC(=O)Nc2cccc3c2O[C@@H](CN(C)S(=O)(=O)c2ccc(Cl)cc2)[C@H](C)CN([C@@H](C)CO)C3=O)cc1 2.46 [at 26 µM]
O=C1c2ccccc2C(=O)N1CCc1c[nH]c2ccccc12 -10.9
CC(=O)Cc1cc(O)c2ccccc2c1OC(=O)c1ccc(Br)cc1 -5.75
COc1ccc(CC(=O)NC(C)c2ccc3ccccc3c2)cc1 (stereo not drawn) -2.81
Fc1ccc(Br)cc1SCCc1ccncc1 -17.4
C[C@@H]1CCCCO[C@@H](CN(C)C)[C@H](C)CN([C@@H](C)CO)C(=O)c2cc(NC(=O)Nc3cccc4ccccc34)ccc2O1 17.4
Cc1onc(-c2ccccc2)c1C(=O)Oc1ccccc1 -2.9
COC(=O)c1ccc2nc(-c3ccc(OC)c(OC)c3)c(Cc3ccc(C)cc3)n2c1 -12
COc1ccc(C(=O)NCCC2=CCCCC2)cc1[N+](=O)[O-] -2.38
C[C@H]1CN([C@@H](C)CO)C(=O)CCCn2nncc2CO[C@@H]1CN(C)Cc1ccccc1C(F)(F)F -15.1
COc1ccc(N2C(=O)C3C(c4ccc(C(=O)O)cc4)NC(Cc4ccccc4)(C(=O)O)C3C2=O)c([N+](=O)[O-])c1 (stereo not drawn) 5.02
Cc1ccc2nc(-c3ccc(Cl)cc3)c(Cc3ccccc3C(F)(F)F)n2c1 11.2
COc1ccc2cc(CO)c3cc(OC)c(OC)cc3c2c1 -16.3
CC(C)(C)NC(=O)C(c1ccncc1)N(Cc1ccc(F)cc1)C(=O)c1ccc(-c2ccccc2)[nH]1 (stereo not drawn) -0.988
Cc1noc(C)c1NC(=O)N(C)C[C@H]1OCCCC[C@@H](C)Oc2ccc(NC(=O)Nc3cccc4ccccc34)cc2C(=O)N([C@@H](C)CO)C[C@H]1C 2.78
Cn1c(CCN2CCOCC2)nc2cc(NC(=O)c3cccs3)ccc21 24.4
COc1ccccc1C(C(C(=O)c1ccccc1)N1CCOCC1)N1CCOCC1 (stereo not drawn) -8.67
Cc1cccc(-c2ccc([C@H]3[C@@H](CO)N4CCCCN(S(=O)(=O)c5ccccc5C)C[C@H]34)cc2)c1 -14.4
CCc1cc(CN2CCOCC2)c(NC(=O)c2ccccc2)s1 -6.48
COc1ccccc1CC(=O)NCCc1c[nH]c2ccccc12 3.23
Cn1c(=O)n(C)c2cc([N+](=O)[O-])c(N3CCN(C(=O)c4cccc(F)c4)CC3)cc21 -10.1
O=C(CSCc1ccc(Br)cc1)NCc1ccccn1 -9.31
Cc1ccc(CCN2C(=O)c3ccccc3C2C(=O)NCc2cccnc2)cc1 (stereo not drawn) -2.74
CS(=O)(=O)c1ccc(Cl)c(NC(=O)COC(=O)c2c(Cl)cccc2Cl)c1 -18.7
COCC#Cc1ccc2c(c1)O[C@H](CN(C)C(=O)c1ccccc1)[C@@H](C)CN([C@H](C)CO)S2(=O)=O -19
Cc1noc(C)c1NC(=O)Nc1ccc2c(c1)C(=O)N([C@H](C)CO)C[C@H](C)[C@H](CN(C)C(=O)Nc1ccc3c(c1)OCO3)OCCCC[C@H](C)O2 15
CC1(C)CC(=O)c2cnc(N3CCc4ccccc43)nc2C1 6.66
S=c1nc(-c2cc(Cl)cc(Cl)c2)[nH][nH]1 -16.2
O=[N+]([O-])c1ccc(NCCNCCOc2nonc2-c2ccccc2)c([N+](=O)[O-])c1 -27.2
Cc1nn2c(NCc3ccccn3)cc(C(C)C)nc2c1-c1ccccc1 -11.1
O=S(=O)(NOCc1ccc(Cl)cc1)c1ccc(Cl)cc1 -15
O=C(Nc1ccc2c(c1)OCCO2)C1C(c2ccccc2)=Nc2ccccc2N1C(=O)c1cccnc1 (stereo not drawn) 0.765
O=C(COc1ccccc1Cl)Nc1nc(-c2ccncc2)cs1 -15.4
CCOc1ccccc1N1CC(C(=O)Nc2cccc(S(=O)(=O)N3CCCCC3)c2)CC1=O (stereo not drawn) -18
COc1ccc(-c2csc3ncn(-c4ccc(C)cc4)c(=O)c23)cc1OC -22.9
O=C(NCc1nnnn1-c1ccc(Cl)cc1)c1ccc([N+](=O)[O-])o1 -6.35
O=[N+]([O-])c1cccc(COc2ccc(CN3CCOCC3)cc2)c1 -1.83
C[C@@H]1CN([C@@H](C)CO)C(=O)c2cc(NC(=O)C3CC3)ccc2O[C@H]1CN(C)C(=O)Nc1ccc(C(F)(F)F)cc1 -10.7
CCN(CC(=O)Nc1cccc(S(=O)(=O)N2CCCC2)c1)CC(=O)Nc1ccccc1OC -14.9
COC(=O)c1ccc2nc(-c3ccco3)c(Cc3ccc(C)cc3)n2c1 -19.6
COc1ccc(CC(=O)Nc2cc(S(=O)(=O)Nc3ccc(OC)cc3)ccc2OC)cc1 -11.4
CC(C)CNc1nc(S(=O)(=O)c2ccccc2)c(Cl)s1 -11.6
O=C(CN1CCCCC1)n1c2ccccc2c2ccccc21 1.66
O=C1c2ccccc2C(c2nnnn2Cc2ccccc2)N1Cc1cccc(F)c1 (stereo not drawn) -9.45
Cc1nn(CC(=O)c2ccc(Br)s2)c(C)c1[N+](=O)[O-] -2.97
Brc1ccc(-n2cnc(-c3ccccc3)c2)cc1 2.89
NC(=O)c1cccnc1Oc1ccc(Cl)cc1Cl -0.964
CCc1ccc(NC(=O)CCc2c(C)nn(-c3ccc(N4CCCCC4)nn3)c2C)cc1 -14.7
COc1ccc2c(c1)-c1nc(N)sc1CC2 -4.08
CC(C)(C)N(Cc1ccccc1)C(=O)COC(=O)Cn1cnc2ccccc2c1=O -17.1
COc1ccc(OC)c(NC(=O)CN(C)CC(=O)Nc2ccccc2Br)c1 -33
O=C(c1ccccc1)C1CN(Cc2ccccc2)CCC1(O)c1ccccc1 (stereo not drawn) -2.03
CCC1(CC)NC(=O)N(CC(=O)N2N=C(c3ccc(Cl)cc3)CC2c2ccco2)C1=O (stereo not drawn) -18.3
CCOc1ccccc1C(=O)NCC(=O)OCCOc1cccc(Cl)c1 -3.78
O=C(Nc1cc(F)ccc1F)N1CCCCN2[C@@H](CO)[C@H](c3ccc(-c4ccncc4)cc3)[C@@H]2C1 -2.55
O=S1(=O)N[C@H](Cc2ccccc2)COc2cc(N3CCSCC3)ccc21 -14
COc1cccc(NC(=O)c2ccc(NCCCN3CCC(C)CC3)c([N+](=O)[O-])c2)c1 -20
Cc1noc(C)c1S(=O)(=O)N(Cc1ccccc1)C(C)C -8.45
Cc1ccc(-c2c(=O)n(O)c3ccccc3[n+]2[O-])cc1 -1.24
Cc1nn2c(C)c(C(=O)Nc3ccccc3)cnc2c1-c1ccccc1 -2.61
CC(C)(C)S(=O)(=O)Cc1nc(-c2ccc(Cl)c(Cl)c2)cs1 -9.21
CCCCc1cc2c(cc1NC(=O)CN1CCCCC1)OCCO2 2.37
